In the supplement of paper PMC10849652:
Targets with a hit are over-represented here; the source holds about 7,900 in all. About 0.6% of all pairs of compound and target were hits.

Compound: CNc1nc(-c2ccc3c(N)n[nH]c3c2)cc(N2C[C@@H](C(=O)NC3CCCCC3)CC[C@H]2C)n1
Experiment: log2 fold change, soluble protein after heating vs DMSO (PISA); higher = thermal stabilisation; K562 cells, 10 uM, 30 min; active = over 0.2 and 3.5 SD of the protein, either way, in both replicates (recomputed)
Method in brief: (§1)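 Aliquots of K562 cells (2×10^6 cells/mL) treated with 10 μM compound for 30 min were heated for 3 min over 48°C-58°C. After pooling and extraction in PBS with 0.5% NP-40 at 4°C, soluble protein from a 21,000xg, 90 min spin was quantified by TMTpro 16plex LC-MS/MS with channel sums equalised. Thermal stability is expressed against control samples, from duplicates, as a log2 fold change.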

UniProt O94901, sequence (O94901 whole entry, looked up): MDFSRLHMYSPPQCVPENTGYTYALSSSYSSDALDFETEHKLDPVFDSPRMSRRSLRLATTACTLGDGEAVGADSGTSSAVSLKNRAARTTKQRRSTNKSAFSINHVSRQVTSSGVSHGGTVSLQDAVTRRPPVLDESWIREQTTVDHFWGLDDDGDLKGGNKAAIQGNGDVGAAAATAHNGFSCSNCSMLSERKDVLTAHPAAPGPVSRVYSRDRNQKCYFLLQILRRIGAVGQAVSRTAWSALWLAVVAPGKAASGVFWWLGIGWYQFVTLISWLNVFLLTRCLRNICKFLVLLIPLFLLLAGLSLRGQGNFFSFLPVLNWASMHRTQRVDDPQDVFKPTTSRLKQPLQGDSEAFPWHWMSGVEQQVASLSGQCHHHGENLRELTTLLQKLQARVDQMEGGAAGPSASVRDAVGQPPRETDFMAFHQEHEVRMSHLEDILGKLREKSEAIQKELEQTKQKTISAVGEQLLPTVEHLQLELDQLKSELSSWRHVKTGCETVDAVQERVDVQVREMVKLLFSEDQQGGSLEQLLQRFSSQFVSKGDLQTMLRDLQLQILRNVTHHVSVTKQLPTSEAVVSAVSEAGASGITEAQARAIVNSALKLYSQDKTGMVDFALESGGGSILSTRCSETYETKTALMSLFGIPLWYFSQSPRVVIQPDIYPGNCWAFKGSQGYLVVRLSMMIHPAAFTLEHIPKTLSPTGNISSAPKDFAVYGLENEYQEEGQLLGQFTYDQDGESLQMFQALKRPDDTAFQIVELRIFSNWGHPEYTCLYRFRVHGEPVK
UniProt Q9BW92, sequence (Q9BW92 whole entry, looked up): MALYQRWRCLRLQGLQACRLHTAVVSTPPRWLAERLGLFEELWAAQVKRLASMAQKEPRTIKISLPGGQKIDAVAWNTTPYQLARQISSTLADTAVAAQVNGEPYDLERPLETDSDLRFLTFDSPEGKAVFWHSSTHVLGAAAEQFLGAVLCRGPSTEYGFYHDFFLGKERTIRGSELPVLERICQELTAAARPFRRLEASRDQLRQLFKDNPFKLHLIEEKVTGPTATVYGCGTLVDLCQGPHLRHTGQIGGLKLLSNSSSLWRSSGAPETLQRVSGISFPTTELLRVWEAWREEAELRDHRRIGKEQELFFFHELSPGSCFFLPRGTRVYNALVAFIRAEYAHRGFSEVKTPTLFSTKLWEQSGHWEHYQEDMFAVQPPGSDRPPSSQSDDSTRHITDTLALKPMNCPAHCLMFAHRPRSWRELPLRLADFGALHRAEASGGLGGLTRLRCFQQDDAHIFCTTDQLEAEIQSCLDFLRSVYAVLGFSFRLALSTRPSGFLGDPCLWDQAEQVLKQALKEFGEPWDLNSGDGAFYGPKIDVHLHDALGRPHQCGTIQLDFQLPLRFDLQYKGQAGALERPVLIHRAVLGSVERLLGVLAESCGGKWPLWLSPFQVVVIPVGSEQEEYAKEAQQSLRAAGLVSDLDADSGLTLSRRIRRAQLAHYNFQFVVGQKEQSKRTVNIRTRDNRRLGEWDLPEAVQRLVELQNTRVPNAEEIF
UniProt Q9Y6I9, sequence (Q9Y6I9 whole entry, looked up): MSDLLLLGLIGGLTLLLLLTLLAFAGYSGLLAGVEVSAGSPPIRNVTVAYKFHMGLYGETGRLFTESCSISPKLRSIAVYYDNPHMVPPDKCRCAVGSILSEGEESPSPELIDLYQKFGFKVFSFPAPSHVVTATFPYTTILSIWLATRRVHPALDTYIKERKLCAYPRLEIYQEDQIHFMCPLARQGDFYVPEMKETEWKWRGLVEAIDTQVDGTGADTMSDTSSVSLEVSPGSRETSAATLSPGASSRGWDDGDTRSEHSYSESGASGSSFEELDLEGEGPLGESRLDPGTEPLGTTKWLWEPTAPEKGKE
UniProt Q15005, sequence (Q15005 whole entry, looked up): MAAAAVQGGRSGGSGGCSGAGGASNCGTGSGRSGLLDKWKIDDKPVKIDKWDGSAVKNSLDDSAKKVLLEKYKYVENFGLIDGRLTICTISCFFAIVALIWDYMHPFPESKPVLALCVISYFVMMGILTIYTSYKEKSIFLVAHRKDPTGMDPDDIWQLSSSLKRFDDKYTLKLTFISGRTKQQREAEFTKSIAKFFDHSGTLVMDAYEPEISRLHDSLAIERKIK
UniProt P78382, sequence (P78382 whole entry, looked up): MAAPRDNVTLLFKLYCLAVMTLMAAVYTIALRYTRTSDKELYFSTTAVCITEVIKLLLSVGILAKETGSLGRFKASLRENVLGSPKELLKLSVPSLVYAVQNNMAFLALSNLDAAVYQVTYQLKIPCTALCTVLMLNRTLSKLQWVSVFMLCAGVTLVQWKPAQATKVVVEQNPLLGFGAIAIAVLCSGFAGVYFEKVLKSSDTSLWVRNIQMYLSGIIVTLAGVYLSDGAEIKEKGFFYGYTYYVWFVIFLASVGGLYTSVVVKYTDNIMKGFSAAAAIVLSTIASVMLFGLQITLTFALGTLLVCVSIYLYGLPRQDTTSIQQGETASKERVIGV
UniProt Q01082, sequence (Q01082 whole entry, looked up): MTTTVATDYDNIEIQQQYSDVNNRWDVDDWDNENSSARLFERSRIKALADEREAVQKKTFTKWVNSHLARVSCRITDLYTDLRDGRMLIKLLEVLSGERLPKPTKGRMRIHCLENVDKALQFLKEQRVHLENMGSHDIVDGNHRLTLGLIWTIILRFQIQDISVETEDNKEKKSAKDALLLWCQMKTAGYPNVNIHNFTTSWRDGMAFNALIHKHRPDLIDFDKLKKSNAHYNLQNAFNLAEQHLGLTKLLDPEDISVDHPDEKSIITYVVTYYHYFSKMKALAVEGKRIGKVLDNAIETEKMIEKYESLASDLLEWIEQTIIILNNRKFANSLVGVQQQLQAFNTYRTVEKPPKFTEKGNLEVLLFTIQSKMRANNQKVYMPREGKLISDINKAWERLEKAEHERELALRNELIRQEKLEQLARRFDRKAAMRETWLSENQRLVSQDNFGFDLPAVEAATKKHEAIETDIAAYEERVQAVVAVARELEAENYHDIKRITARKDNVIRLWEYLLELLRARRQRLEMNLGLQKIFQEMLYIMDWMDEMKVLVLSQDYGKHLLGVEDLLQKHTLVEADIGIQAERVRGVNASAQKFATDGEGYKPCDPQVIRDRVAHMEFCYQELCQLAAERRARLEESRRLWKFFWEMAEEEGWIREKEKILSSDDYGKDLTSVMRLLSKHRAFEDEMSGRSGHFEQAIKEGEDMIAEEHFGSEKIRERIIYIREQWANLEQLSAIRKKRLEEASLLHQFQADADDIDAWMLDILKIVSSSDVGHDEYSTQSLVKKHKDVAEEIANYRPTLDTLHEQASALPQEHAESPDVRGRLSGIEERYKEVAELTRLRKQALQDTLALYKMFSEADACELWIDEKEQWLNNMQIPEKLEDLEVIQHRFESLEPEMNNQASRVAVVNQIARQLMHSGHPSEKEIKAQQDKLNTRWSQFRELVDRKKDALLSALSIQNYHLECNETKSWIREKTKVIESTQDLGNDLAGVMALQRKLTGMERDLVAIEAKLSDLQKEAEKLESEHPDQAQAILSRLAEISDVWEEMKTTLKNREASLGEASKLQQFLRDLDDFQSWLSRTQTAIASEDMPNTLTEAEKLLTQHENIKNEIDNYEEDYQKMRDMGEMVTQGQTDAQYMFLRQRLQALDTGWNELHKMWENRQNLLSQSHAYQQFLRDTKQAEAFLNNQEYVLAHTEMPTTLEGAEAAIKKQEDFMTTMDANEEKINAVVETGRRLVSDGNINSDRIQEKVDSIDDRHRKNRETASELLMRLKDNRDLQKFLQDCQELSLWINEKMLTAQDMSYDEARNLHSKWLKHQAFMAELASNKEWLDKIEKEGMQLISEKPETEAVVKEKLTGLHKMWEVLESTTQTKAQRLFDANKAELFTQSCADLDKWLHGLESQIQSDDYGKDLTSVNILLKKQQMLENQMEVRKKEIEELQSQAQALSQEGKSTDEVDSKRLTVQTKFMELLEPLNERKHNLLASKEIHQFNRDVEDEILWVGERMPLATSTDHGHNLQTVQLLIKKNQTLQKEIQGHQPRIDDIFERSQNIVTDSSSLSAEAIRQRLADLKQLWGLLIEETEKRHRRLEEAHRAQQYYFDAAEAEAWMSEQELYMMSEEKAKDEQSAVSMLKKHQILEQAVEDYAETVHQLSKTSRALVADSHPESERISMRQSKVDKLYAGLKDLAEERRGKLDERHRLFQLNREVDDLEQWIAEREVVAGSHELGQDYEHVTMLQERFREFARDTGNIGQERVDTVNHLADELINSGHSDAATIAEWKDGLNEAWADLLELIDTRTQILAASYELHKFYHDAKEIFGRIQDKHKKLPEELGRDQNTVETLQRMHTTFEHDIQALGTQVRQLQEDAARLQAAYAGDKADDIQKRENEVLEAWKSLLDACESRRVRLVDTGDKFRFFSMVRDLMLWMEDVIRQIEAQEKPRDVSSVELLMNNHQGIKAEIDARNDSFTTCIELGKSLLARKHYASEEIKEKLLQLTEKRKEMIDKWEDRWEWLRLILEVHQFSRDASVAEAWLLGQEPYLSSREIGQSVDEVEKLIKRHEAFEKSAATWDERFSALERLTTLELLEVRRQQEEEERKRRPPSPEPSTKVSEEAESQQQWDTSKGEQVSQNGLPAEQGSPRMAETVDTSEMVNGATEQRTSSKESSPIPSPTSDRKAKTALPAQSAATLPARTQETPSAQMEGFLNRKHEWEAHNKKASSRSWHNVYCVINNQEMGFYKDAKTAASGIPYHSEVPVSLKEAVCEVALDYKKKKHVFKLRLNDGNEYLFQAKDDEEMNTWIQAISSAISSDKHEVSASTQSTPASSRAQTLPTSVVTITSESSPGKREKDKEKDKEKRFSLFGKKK
UniProt P55061, sequence (P55061 whole entry, looked up): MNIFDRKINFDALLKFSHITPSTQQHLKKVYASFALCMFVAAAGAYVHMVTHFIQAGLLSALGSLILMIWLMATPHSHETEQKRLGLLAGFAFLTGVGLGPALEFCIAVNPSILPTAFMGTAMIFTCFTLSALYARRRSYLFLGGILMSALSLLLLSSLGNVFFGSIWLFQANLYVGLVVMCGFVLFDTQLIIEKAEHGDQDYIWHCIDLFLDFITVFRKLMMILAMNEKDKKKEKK
UniProt Q8N5G0, sequence (Q8N5G0 whole entry, looked up): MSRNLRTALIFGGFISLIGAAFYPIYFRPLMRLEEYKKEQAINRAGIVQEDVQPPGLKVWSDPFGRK

log2 fold change, active:
TEX264 (UniProt Q9Y6I9) 0.629

log2 fold change, inactive:
SYNE2 isoform 2 (UniProt Q8WXH0) 0.049
TBK1 (UniProt Q9UHD2) -0.013
TANGO6 (UniProt Q9C0B7) 0.037
TENT5C (UniProt Q5VWP2) -0.071
SLC29A3 (UniProt Q9BZD2) -0.018
SMARCE1 (UniProt Q969G3) 0.023
SRC isoform 2 (UniProt P12931) 0.007
SRFBP1 (UniProt Q8NEF9) -0.15
SLC39A11 (UniProt Q8N1S5) -0.015
TBC1D15 isoform 3 (UniProt Q8TC07) -0.012
TM7SF3 (UniProt Q9NS93) -0.011
SNX15 (UniProt Q9NRS6) -0.043
SPPL2B (UniProt Q8TCT7) -0.06
SMIM20 isoform 2 (UniProt Q8N5G0) -0.094
SRSF9 (UniProt Q13242) 0.097
SLC35F6 (UniProt Q8N357) -0.247
SPCS2 (UniProt Q15005) 0.038
TJP1 (UniProt Q07157) 0.003
TACC2 (UniProt O95359) -0.105
SSBP4 (UniProt Q9BWG4) 0.031
SNRPB2 (UniProt P08579) -0.041
STK26 (UniProt Q9P289) -0.001
SP100 isoform 4 (UniProt P23497) -0.092
STARD3NL (UniProt O95772) -0.052
SNX5 (UniProt Q9Y5X3) 0.012
TMBIM6 isoform 2 (UniProt P55061) -0.006
TARS2 (UniProt Q9BW92) -0.098
SPTBN1 (UniProt Q01082) -0.047
SLC35A1 (UniProt P78382) -0.112
SLC38A2 (UniProt Q96QD8) -0.188
SUN1 isoform 9 (UniProt O94901) -0.038
SRCAP (UniProt Q6ZRS2) -0.028
TBP (UniProt P20226) -0.158

Compound: COC(=O)N[C@@H](C)CNc1nccc(-c2cn(C(C)C)nc2-c2cc(Cl)cc(NS(C)(=O)=O)c2F)n1 [encorafenib]
Experiment: as above
Method in brief: as §1

log2 fold change, inactive:
SYNE2 isoform 2 (UniProt Q8WXH0) -0.107
TBK1 (UniProt Q9UHD2) 0.049
TANGO6 (UniProt Q9C0B7) 0.001
SLC38A7 (UniProt Q9NVC3) 0.016
TENT5C (UniProt Q5VWP2) 0.094
SRXN1 (UniProt Q9BYN0) -0.008
SLC29A3 (UniProt Q9BZD2) -0.05
SMARCE1 (UniProt Q969G3) 0.166
SRC isoform 2 (UniProt P12931) 0.082
SRFBP1 (UniProt Q8NEF9) -0.057
SLC39A11 (UniProt Q8N1S5) -0.077
TBC1D15 isoform 3 (UniProt Q8TC07) 0.068
TM7SF3 (UniProt Q9NS93) 0.089
SNX15 (UniProt Q9NRS6) 0.098
SPPL2B (UniProt Q8TCT7) 0.029
SMIM20 isoform 2 (UniProt Q8N5G0) -0.055
SRSF9 (UniProt Q13242) 0.149
SLC35F6 (UniProt Q8N357) -0.042
TBC1D20 isoform 3 (UniProt Q96BZ9) 0.074
TEX264 (UniProt Q9Y6I9) -0.039
SPCS2 (UniProt Q15005) 0.044
TJP1 (UniProt Q07157) 0.029
TACC2 (UniProt O95359) -0.013
SSBP4 (UniProt Q9BWG4) -0.18
SNRPB2 (UniProt P08579) -0.037
STK26 (UniProt Q9P289) 0.032
SP100 isoform 4 (UniProt P23497) -0.06
STARD3NL (UniProt O95772) 0.068
SNX5 (UniProt Q9Y5X3) 0.03
TMBIM6 isoform 2 (UniProt P55061) -0.005
TARS2 (UniProt Q9BW92) 0.015
SPTBN1 (UniProt Q01082) 0.064
SLC35A1 (UniProt P78382) 0.043
SLC38A2 (UniProt Q96QD8) 0.045
TAOK2 (UniProt Q9UL54) -0.028
SUN1 isoform 9 (UniProt O94901) -0.018
SRCAP (UniProt Q6ZRS2) 0.009
TBP (UniProt P20226) 0.019
